# From PubChem
# CYP2C19 act = human CYP2C19 activators, primary screen, biochemical, luminescence. 96,000 tested, under 10 active. Cytochrome P450 2C19 (Homo sapiens), P33261. recombinant CYP2C19, luciferin-H EGE luminescence; active compounds read high; 0 = fully inhibited enzyme, 1 = untreated enzyme. AID 1025, 2008. activation factor at 5 µM;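 active means activation factor of at least 2 at 5 µM in the primary screen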;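 further: 0 = wells with 2.5 mM tranylcypromine and 1 = vehicle-only wells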
# CYP2C9 inhib = blockers of cytochrome P450 2C9 activity – biochemical, luminescence, ADME assay, primary screen; P11712; CYP2C9 Supersomes, luciferin-H conversion; inhibition, % at 5 µM; hit rate 20% among 96,000; AID 777, 2007;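 active means blocking of liver enzyme CYP2C9 beyond about 50% at 5 µM, limit read from the data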
# sEH act = soluble epoxide hydrolase activators, primary screen, biochemical, human sEH. Bifunctional epoxide hydrolase 2 (Homo sapiens), P34913. AID 717, 2007. activation, % at 2 µM. purified human sEH enzymatic activity, activator screen. hit rate 0.04% among 91,000; in the data active means activation above about 37%
# Target sequence (P34913 whole entry, looked up): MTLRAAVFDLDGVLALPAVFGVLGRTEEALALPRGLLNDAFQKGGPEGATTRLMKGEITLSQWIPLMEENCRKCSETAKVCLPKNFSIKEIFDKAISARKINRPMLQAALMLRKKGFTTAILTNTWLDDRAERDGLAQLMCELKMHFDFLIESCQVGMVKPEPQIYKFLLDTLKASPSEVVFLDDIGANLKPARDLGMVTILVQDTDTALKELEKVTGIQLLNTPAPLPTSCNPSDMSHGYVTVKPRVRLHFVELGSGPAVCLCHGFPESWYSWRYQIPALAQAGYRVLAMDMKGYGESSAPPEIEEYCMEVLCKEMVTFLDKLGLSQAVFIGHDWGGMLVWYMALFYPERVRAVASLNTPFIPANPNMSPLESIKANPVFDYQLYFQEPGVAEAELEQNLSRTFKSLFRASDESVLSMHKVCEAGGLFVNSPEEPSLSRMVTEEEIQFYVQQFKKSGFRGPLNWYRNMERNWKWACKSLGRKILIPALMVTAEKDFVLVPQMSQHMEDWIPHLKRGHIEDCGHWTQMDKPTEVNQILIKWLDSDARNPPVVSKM
# sEH inhibitor = soluble epoxide hydrolase inhibitors, primary screen, biochemical, human sEH; recombinant human sEH enzymatic activity assay; AID 707, 2007; inhibition, % at 2 µM; Bifunctional epoxide hydrolase 2 (Homo sapiens), P34913; hit rate 0.34% among 91,000; in the data active means inhibition above about 80%
# CYP2C9 activ = human CYP2C9 activators, primary screen, biochemical, luminescence. AID 1024, 2008. activation factor at 5 µM. hit rate 1.4% among 96,000. recombinant CYP2C9, luciferin-H conversion; active compounds read high; factor 1 = untreated enzyme, 0 = blocked;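 active means activation factor of 2 or more for CYP2C9 at a 5 µM dose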;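 further: 0 = sulfaphenazole-blocked wells and 1 = vehicle-only wells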
# CYP2C19 inhib = blockers of cytochrome P450 2C19 activity – biochemical, luminescence, ADME assay, primary screen. P33261. CYP2C19 Supersomes, luciferin-H EGE luminescence, 30 min. inhibition, % at 5 µM. hit rate 21% among 96,000;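 active means CYP2C19 inhibition above a set limit at 5 µM in the primary screen, cut at about 50% in these data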;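 further: plate controls were negative control wells for no effect and 2.5 mM tranylcypromine positive control for full effect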
# * hit, by the source's call; nt = no result given. This is a sample that favours compounds with a hit; in the whole collection about 27% have one here.
SMILES,CYP2C19 act,CYP2C9 inhib,sEH act,sEH inhibitor,CYP2C9 activ,CYP2C19 inhib
COC(=O)C(C#N)c1nc2ccccc2nc1N1CCN(Cc2ccc3c(c2)OCO3)CC1 (configuration not stated),0.5,47,nt,nt,0.5,50*
COc1cc(C2NC(=S)NC(C)=C2C(=O)OC(C)C)ccc1OC(C)C (configuration not stated),nt,nt,8,-5,nt,nt
CC(C)=C1C2C=CC1C(C(=O)Nc1cccc(C)c1)C2C(=O)O (configuration not stated),1.1,-22,nt,nt,1.2,-10
O=C(Cn1cc2c(n1)CCCC2)N1CCCc2ccccc21,0.7,35,nt,nt,0.6,28
CCOC(=O)c1c(NC(=O)c2c(Br)cnn2CC)sc(C)c1C,nt,nt,11,-11,nt,nt
CCn1c(N2CCN(C(=S)NCCc3ccccc3)CC2)nc2ccccc21,0.4,37,-9,12,0.6,56*
Cc1ccc2cccc(Oc3cnccn3)c2n1,1,-5,-12,12,1.1,-2
O=C(NCc1ccc(Cl)cc1Cl)C(=O)N1CCCCC1,0.8,-282,-2,3,3.8*,17
Cc1ccc(/C=c2\sc3n(c2=O)CN(c2ccc(Br)cc2)CN=3)o1,0.7,62*,-3,3,0.4,34
Cc1cc(N2CCN(C)CC2)nc2ccc(NC(=O)CCC(=O)NCc3ccco3)cc12,1,-5,nt,nt,1.1,-5
CCOC(=O)Cc1ccc(NC(=O)c2ccc(C(C)(C)C)cc2)cc1,0.6,1,3,-2,1,40
Cc1ccc(N)cc1CN1CCCC1=O,0.9,7,nt,nt,0.9,11
Cc1cccc(-n2cnc(C(=O)NC3CCCCCC3)c2)n1,0.7,-54,-14,12,1.5,26
O=C(/C=C/c1ccccc1)N1CCN(c2ccc([N+](=O)[O-])c(N3CCOCC3)c2)CC1,0.6,72*,-1,3,0.3,42
COc1ccc(S(=O)(=O)N(C)CC(=O)Nc2ccc3c(c2)OCO3)cc1OC,0.8,15,-11,14,0.9,25
CCCCc1cc(=O)oc2cc(C)c(CN3CCCC3)c(O)c12,0.5,58*,0,1,0.4,50
COc1ccc(N2CCC(CNC(=O)Nc3ccc(OC)cc3OC)C2)cc1 (configuration not stated),0.4,36,-46,44,0.6,62*
O=C(OC(C(=O)NC1CCCC1)c1ccccn1)c1cccs1 (configuration not stated),0.9,0,-10,10,1,6
CCOC(=O)c1oc2ccccc2c1NC(=O)c1cc(OC)cc(OC)c1,0.9,13,nt,nt,0.9,8
COc1cccc(CN(C)CC(=O)NC(=O)NCc2ccco2)c1,0.4,29,17,-18,0.7,58*
COc1ccccc1NC(=O)CCC(=O)Nc1ccccc1OC,0.9,-210,33,-30,3.1*,7
COc1cccc(CN(CC2CCCO2)S(=O)(=O)c2ccc(S(=O)(=O)N(C)C)cc2)c1 (configuration not stated),0.7,46,-6,5,0.5,26
CN(Cc1ccccc1)Cc1nc2c(c(=O)n(C)c(=O)n2C)n1Cc1ccc(Cl)cc1,0.8,50*,nt,nt,0.5,22
COc1ccc(-c2nc(C#N)c(N3CCN(c4cccc(Cl)c4)CC3)o2)cc1OC,0.7,16,nt,nt,0.8,32
CCCc1nc2ccccc2n1CCOC,1,4,9,-6,1,4
SMILES,CYP2C19 act,CYP2C9 inhib,sEH act,sEH inhibitor,CYP2C9 activ,CYP2C19 inhib
O=S(=O)(NCc1ccccc1)c1cccs1,0.5,7,-10,10,0.9,51*
CCC(C)n1nccc1NC(=O)C(C)OC(=O)c1cc2ccccc2[nH]1 (configuration not stated),0,30,16,-14,0.7,97*
CCN1C(=O)CSc2ccc(C(=O)NCc3ccc(OC)cc3)cc21,0.2,86*,-68,69,0.1,80*
Cc1cccc2cc(C(c3nnnn3C(C)(C)C)N(Cc3ccco3)CC3CCCO3)c(=O)[nH]c12 (configuration not stated),0.8,56*,-8,9,0.4,24
COc1ccc(C/C(N)=N/OC(=O)Cc2ccc(OC)c(OC)c2)cc1,0.8,24,-5,8,0.8,16
Cc1nc(SCC(=O)Nc2ccc(F)cc2)c2oc3ccccc3c2n1,0.6,84*,-15,13,0.2,40
CCOc1cc(/C=N/NS(=O)(=O)c2ccccc2)ccc1OS(=O)(=O)c1ccc(C)cc1,0,100*,4,-2,0,99*
COC(=O)CSc1nc(SCc2ccc(C)cc2)nc2c1CCCC2,0,97*,8,-5,0,95*
CSc1nc2n(n1)C(c1ccccn1)C1=C(CC(C)(C)CC1=O)N2 (configuration not stated),1,-6,-7,7,1.1,-1
Cc1ccc(CN(Cc2cc3cc4c(cc3[nH]c2=O)OCCO4)Cc2nnnn2Cc2ccco2)cc1,0.1,96*,-2,0,0,88*
CC(Oc1ccc(Cl)cc1Cl)C(=O)Nc1ccc(S(=O)(=O)Nc2cnc3ccccc3n2)cc1 (configuration not stated),0.9,100*,-8,11,0,14
Cn1c(CNc2nc3ccccc3n2C)nc2ccccc21,0.3,21,nt,nt,0.8,70*
Cc1nc(=O)c(-c2ccccc2)c(C)n1-c1ccccc1O,0.8,10,nt,nt,0.9,17
COCCN1C(=O)c2oc3cc(C)c(C)cc3c(=O)c2C1c1ccc(O)cc1 (configuration not stated),nt,nt,-5,2,nt,nt
N#CC1=C(N)N(c2ccccc2)C(c2ccccc2)C1(C#N)C#N (configuration not stated),0.7,55*,1,2,0.4,29
Cc1cc(-c2ccccc2)nn1-c1nc2c(c(=O)[nH]c(=O)n2C)n1C,1,9,nt,nt,0.9,2
Cc1c(Cl)cccc1NC(=O)COc1ccc(S(=O)(=O)N2CCOCC2)cc1,0.9,39,11,-13,0.6,11
Cn1cc(Br)c(C(=O)N2CCN(c3cccc(Cl)c3)CC2)n1,nt,nt,12,-12,nt,nt
CCCCCCN=CC1=C(O)CC(C)(C)CC1=O,0.8,18,-10,10,0.8,21
CC#CCCCC(=O)Nc1cccc(C(=O)O)c1,0.6,-4,2,0,1,39
CCCCCCC1CCC(C(=O)Nn2c(C)nc3ccccc3c2=O)CC1 (configuration not stated),0.6,91*,13,-12,0.1,42
C=CCNC(=O)c1ccccc1NC(=O)c1ccc(Cl)c(S(=O)(=O)Nc2cc(C)ccc2C)c1,0.9,-2,0,2,1,6
C/C=C/Cn1c(SCc2ccc(Cl)cc2)nc2c1c(=O)[nH]c(=O)n2C,0.5,58*,3,-3,0.4,48
Cc1cc(C)nc(N2CCC(C(=O)NC3CCCc4ccccc43)CC2)n1 (configuration not stated),1,-76,-42,42,1.8,-1
